Experimental findings from the supplement of paper PMC10105736 are described below.

Test in all cases: MAPPIT interaction score (arbitrary units); higher = stronger binary interaction signal, active = hit call of the paper
The target of one assay is CG12768. To be noted: MAPPIT configuration: N-N; pair source set: Curagen_low_conf.
The target in another assay is CG8281. As to conditions: MAPPIT configuration: N-N; pair source set: screen_1.
A further assay addresses CG13069. As to conditions: pair source set: RRS.
Another assay concerns the target DCTN1-p150. As to conditions: MAPPIT configuration: N-N; pair source set: Lit-BM-16.
Another assay deals with ctp. As to conditions: pair source set: Lit-BM-16.
The target of a further assay is CG12863. As to conditions: MAPPIT configuration: N-N; pair source set: Curagen_high_conf.
The next assay deals with CG12607. As to conditions: MAPPIT configuration: N-N; pair source set: Curagen_high_conf.
In a further assay the target is CG17612. As to conditions: MAPPIT configuration: N-C; pair source set: screen_4.
In the next assay the target is CG30195. As to conditions: MAPPIT configuration: N-N; pair source set: DPIM.
Another assay addresses Cp190. To be noted: MAPPIT configuration: N-C; pair source set: Lit-BM-16.
The next assay addresses Cpr72Ea. To be noted: MAPPIT configuration: N-N; pair source set: Lit-BS-16.
Another assay concerns the target Trl. To be noted: MAPPIT configuration: N-N; pair source set: Finley_Y2H.
The target of a further assay is Ubc6.
The target in the next assay is Zasp52. As to conditions: MAPPIT configuration: N-N.
Another assay deals with fl(2)d. As to conditions: MAPPIT configuration: N-N; pair source set: screen_2.
The next assay addresses su(Hw). To be noted: pair source set: Lit-BM-16.
The next assay addresses CG12576. As to conditions: MAPPIT configuration: N-C; pair source set: screen_4.
The target of another assay is CG30355. As to conditions: MAPPIT configuration: N-C; pair source set: screen_4.
In a further assay the target is Vha16-2. As to conditions: MAPPIT configuration: N-C; pair source set: screen_3.
Another assay addresses CG13058. As to conditions: pair source set: RRS.
The target of another assay is CG12963. To be noted: MAPPIT configuration: N-N; pair source set: Curagen_high_conf.

Unmarked numbers belong to inactive results.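 Rule for the calls: active = MAPPIT score above the 99th percentile of random reference set scores in the same batch; inactive = at or below it.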
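Note: HEK293T cells with Epo stimulation, STAT-responsive firefly luciferase reporter, fold induction versus unstimulated cells divided by the larger fold induction of two negative controls lacking either bait or prey.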

B1: dod (protein)
chain: MPDAEQLPDGWEKRTSRSTGMSYYLNMYTKESQWDQPTEPAKKAGGGSAGGGDAPDEVHCLHLLVKHKGSRRPSSWREANITRTKEEAQLLLEVYRNKIVQQEATFDELARSYSDCSSAKRGGDLGKFGRGQMQAAFEDAAFKLNVNQLSGIVDSDSGLHIILRKA
As for B1, the MAPPIT interaction score with CG12768 was 0.142; with CG8281, -0.114.

B2: sw (protein)
chain: MDRKAELERKKAKLAALREEKDRRRREKEIKDMEEAAGRIGGGAGIDKDQRKDLDEMLSSLGVAPVSEVLSSLSSVNSMTSDNSNTQTPDASLQATVNGQSGGKKQPLNLSVYNVQATNIPPKETLVYTKQTQTTSTGGGNGDVLSCHSSPLSGYMEDWWRPRKAHATDYYDEYNLNPGLEWEDEFTDDEESSLQNLGNGFTSKLPPGYLTHGLPTVKDVAPAITPLEIKKETEVKKEVNELSEEQKQMIILSENFQRFVVRAGRVIERALSENVDIYTDYIGGGDSEEANDERSHARLSLNRVFYDERWSKNRCITSMDWSTHFPELVVGSYHNNEESPNEPDGVVMVWNTKFKKSTPEDVFHCQSAVMSTCFAKFNPNLILGGTYSGQIVLWDNRVQKRTPIQRTPLSAAAHTHPVYCLQMVGTQNAHNVISISSDGKLCSWSLDMLSQPQDTLELQQRQSKAIAITSMAFPANEINSLVMGSEDGYVYSASRHGLRSGVNEVYERHLGPITGISTHYNQLSPDFGHLFLTSSIDWTIKLWSLKDTKPLYSFEDNSDYVMDVAWSPVHPALFAAVDGSGRLDLWNLNQDTEVPTASIVVAGAPALNRVSWTPSGLHVCIGDEAGKLYVYDVAENLAQPSRDEWSRFNTHLSEIKMNQSDEV
As for B2, the MAPPIT interaction score in the assay with CG13069 (MAPPIT configuration: N-C) is -0.364; with CG13069 (MAPPIT configuration: N-N), 0.421; in the assay with DCTN1-p150, 1.87; with ctp (MAPPIT configuration: N-C), 1.37; with ctp (MAPPIT configuration: N-N), 1.75.

B3: Rab26 (protein)
chain: MASTAVGLGGGEGDPGAGGPPAGSAHPDDASSMSDDVFEDAETTQARIEELRRRPFGDGSYNPPAAPASVSASITTTTTQQQQQHHNPSHHHQSSHHQPSHHHHHHHHSQLSLTGSHHYHDDAIMAPVQRSATGYPGYRPSREAMQMYAYGTDDYDDDYNDGWRSYRYDEVDMHPAPSNAHQQPFDDTVNHKTILLGDSGVGKTSFLVKYNTGEFRLGSFSATVGIALTNKVVVVDGTRVKLQIWDTAGQERFRSVTHAYYRDAHALLLLYDVTNKTTYDNIRAWLGEIREYAQEDVVIVLIGNKADCSGSERQVKREDGERLGREHNVPFMETSAKTGLNVELSFTAVARQLKSRGYEHGDDGKFNVHDFVRDNTKARSVCAQCRNM
Consider B3, for which, in the assay with CG12863, the MAPPIT interaction score was 1.43.

B4: mod(mdg4) (protein)
chain: MADDEQFSLCWNNFNTNLSAGFHESLCRGDLVDVSLAAEGQIVKAHRLVLSVCSPFFRKMFTQMPSNTHAIVFLNNVSHSALKDLIQFMYCGEVNVKQDALPAFISTAESLQIKGLTDNDPAPQPPQESSPPPAAPHVQQQQIPAQRVQRQQPRASARYKIETVDDGLGDEKQSTTQIVIQTTAAPQATIVQQQQPQQAAQQIQSQQLQTGTTTTATLVSTNKRSAQRSSLTPASSSAGVKRSKTSTSANVMDPLDSTTETGATTTAQLVPQQITVQTSVVSAAEAKLHQQSPQQVRQEEAEYIDLPMELPTKSEPDYSEDHGDAAGDAEGTYVEDDTYGDMRYDDSYFTENEDAGNQTAANTSGGGVTATTSKAVVKQQSQNYSESSFVDTSGDQGNTEAQAATSASATKIPPRKRGRPKTKVEDQTPKPKLLEKLQAATLNEEASEPAVYASTTKGGVKLIFNGHLFKFSFRKADYSVFQCCYREHGEECKVRVVCDQKRVFPYEGEHVHFMQASDKSCLPSQFMPGESGVISSLSPSKELLMKNTTKLEEADDKEDEDFEEFEIQEIDEIELDEPEKTPAKEEEVDPNDFREKIKRRLQKALQNKKK
With B4, the MAPPIT interaction score in the assay with CG12607 is 0.232; in the assay with CG17612, 4.86 (active); in the assay with CG30195, 2.59 (active); in the assay with Cp190 it was 1.09; in the assay with Cpr72Ea, -2.84; with Trl, -0.456. Moreover, the MAPPIT interaction score with Ubc6 (MAPPIT configuration: N-C, pair source set: screen_3) was 3.96 (active); in the assay with Ubc6 (MAPPIT configuration: N-N, pair source set: screen_2) it was 5.53 (active); with Zasp52 (pair source set: Curagen_low_conf) it was 0.192; with Zasp52 (pair source set: Lit-BS-16) it was -0.533; with fl(2)d it was -0.311; with su(Hw) (MAPPIT configuration: N-C) it was 0.885. The MAPPIT interaction score in the assay with su(Hw) (MAPPIT configuration: N-N) was 0.105.

B5: Cys (protein)
chain: MNVVKSLCILGLVLVSLIATQAADEQVVGGVSQLEGNSRKEALELLDATLAQLATGDGPSYKAINVTSVTGQVVAGSLNTYEVELDNGSDKKQCTVKIWTQPWLKENGTNIKIKCSGDDGELDRTW
As for B5, the results for the MAPPIT interaction score with CG12576, with CG30355 and in the assay with Vha16-2 were -0.0839, 2.13 and 0.0929, respectively.

B6: Fdx2 (protein)
chain: MLVINSCRAASRLALRSLNLRSPIATRTFSTGLALKTKDVVNITFVRANGDKIKTSGKVGDSLLDVVVNNNVDLDGFGACEGTLTCSTCHLIFKTSDFEKLPDKPGDEELDMLDLAYELTDTSRLGCQITLSKDMEGLEVHVPSTINDARAA
Consider B6, for which the figures for the MAPPIT interaction score with CG13058 (MAPPIT configuration: N-C) and with CG13058 (MAPPIT configuration: N-N) were 0.365 and 0.0953, respectively.

B7: csw (protein)
chain: MSSRRWFHPTISGIEAEKLLQEQGFDGSFLARLSSSNPGAFTLSVRRGNEVTHIKIQNNGDFFDLYGGEKFATLPELVQYYMENGELKEKNGQAIELKQPLICAEPTTERWFHGNLSGKEAEKLILERGKNGSFLVRESQSKPGDFVLSVRTDDKVTHVMIRWQDKKYDVGGGESFGTLSELIDHYKRNPMVETCGTVVHLRQPFNATRITAAGINARVEQLVKGGFWEEFESLQQDSRDTFSRNEGYKQENRLKNRYRNILPYDHTRVKLLDVEHSVAGAEYINANYIRLPTDGDLYNMSSSSESLNSSVPSCPACTAAQTQRNCSNCQLQNKTCVQCAVKSAILPYSNCATCSRKSDSLSKHKRSESSASSSPSSGSGSGPGSSGTSGVSSVNGPGTPTNLTSGTAGCLVGLLKRHSNDSSGAVSISMAEREREREREMFKTYIATQGCLLTQQVNTVTDFWNMVWQENTRVIVMTTKEYERGKEKCARYWPDEGRSEQFGHARIQCVSENSTSDYTLREFLVSWRDQPARRIFHYHFQVWPDHGVPADPGCVLNFLQDVNTRQSHLAQAGEKPGPICVHCSAGIGRTGTFIVIDMILDQIVRNGLDTEIDIQRTIQMVRSQRSGLVQTEAQYKFVYYAVQHYIQTLIARKRAEEQSLQVGREYTNIKYTGEIGNDSQRSPLPPAISSISLVPSKTPLTPTSADLGTGMGLSMGVGMGVGNKHASKQQPPLPVVNCNNNNNGIGNSGCSNGGGSSTTSSSNGSSNGNINALLGGIGLGLGGNMRKSNFYSDSLKQQQQREEQAPAGAGKMQQPAPPLRPRPGILKLLTSPVIFQQNSKTFPKT
For B7, the MAPPIT interaction score in the assay with CG12963 was -0.144.
